SMILES strings stand for the structures. Compounds without any hit were thinned out: in the full panel of roughly 83,000, 20% have a hit.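 How to read the values: 0–100, growth inhibition (40 = 60% inhibited); 0, no net growth; -100 to 0, cell death (-40 = 40% of starting cells died; -100 = all dead).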 Values without a mark were called inactive. Activity calls are given as the source filed them. How the source made its calls: active means growth percent below 10; inactive means the rest.

For this assay, the system named is A549/ATCC NSCLC. Description: NCI-60 one-dose screen, 48 h (100 = growth as untreated, 0 = no growth, -100 = all killed). Particulars: 10 µM unless noted.
For the compound `Cc1cc(-c2nc3ccccc3s2)ccc1NC(=O)COc1ccc(Cl)cc1`, the growth was 109%.

With `C[C@H](CCC(=O)O)[C@H]1CC[C@H]2[C@@H]3CC[C@@H]4/C(=C\c5ccco5)C(=O)/C(=C\c5ccco5)C[C@]4(C)[C@H]3CC[C@]12C`, the growth was 72.1%.

With `COc1cc2c(c(OC)c1OC)-c1ccc(N=NC(N)=S)c(=O)cc1[C@@H](NC(C)=O)CC2`, the growth was 15%.

In the case of `c1ccc(CSc2ncnc3nc[nH]c23)nc1`, the growth was 106%.

As to `CC(=O)Nc1ccc2c(c1)c(NC(C)=O)nn2C(=O)Nc1ccc(Cc2ccccc2)cc1`, the growth was 92.1%.

Turning to `COc1cc2c(=O)n(CC3CCCCC3)c3c4cc[nH]c4ncc3c2cc1OC`, the growth was 31.6%.

Turning to `COC1/C=C\OC2(C)Oc3c(C)c(O)c4c(O)c(c(CN(C)CCO)c(O)c4c3C2=O)NC(=O)/C(C)=C\C=C/C(C)C(O)C(C)C(O)C(C)C(OC(C)=O)C1C` (stereo not given), the growth was 116%.

In the case of `Cc1cc(N/N=C/c2nc(-c3ccc(Cl)cc3)oc2C)c2cc(Cl)ccc2n1`, the growth is 21.9%.

As for `C=C1CC[C@@H]2[C@](C)(COC(C)=O)[C@H](OC(C)=O)CC[C@@]2(C)[C@@H]1CC(NCc1ccc(F)cc1)C1=CCOC1=O` (stereo not given in full), the growth was 57.9%.

As for `Cn1c2c(Cl)c(Cl)ccc2c2ccn3c(=O)c4ccccc4nc3c21`, the growth is 108%.

Take `CCOC(=O)Cc1cnn(C)c1NC(=O)c1ccc(Cl)cc1NC(C)=O`: the growth was 103%.

In the case of `COc1ccc(-c2cc(NC(=O)Nc3ccc(O)cc3)no2)cc1`, the growth is 67.6%.

For `S=c1[nH]nc(CSc2ncnc3c2c(-c2ccccc2)cn3-c2ccc(Cl)cc2)o1`, the growth is 98.5%.

Regarding `COc1c(Cl)cc(Cl)cc1Cl`, the growth was 116%.

As for `COc1ccc(-c2nn(-c3ccccc3)cc2/C=C/C(=O)OCc2cn(-c3ccc(F)c(Cl)c3)nn2)cc1`, the growth was 92.1%.

For the compound `COc1ccc2c(c1)C(=O)/C(=C/c1cccc(OCC(=O)Nc3nc4c(s3)CCCC4)c1)O2`, the growth is 54.6%.

In the case of `CCN(CC)CC(C)Nc1ccc([N+](=O)[O-])c2sc3ccccc3c(=O)c12` (stereo not given), the growth is 14.2%.

Regarding `Cc1nn(-c2ccccc2)c2nc(C)n(-c3ccc(Br)cc3)c(=O)c12`, the growth is 21.3%.

Turning to `OC(c1cc(-c2ccccc2)nc2ccc(Cl)cc12)C1CCCCN1` (stereo not given), the growth is 21.7%.

In the case of `COc1ccc(S(=O)(=O)NCCNc2nccc(-c3c(-c4cccc([N+](=O)[O-])c4)nc4sccn34)n2)cc1`, the growth was 80.2%.

Turning to `COc1ccc(Cl)cc1Nc1nc(C(F)(F)F)ccc1C(=O)N/N=C/c1cccnc1`, the growth is 58.7%.

Turning to `COc1ccc(-c2nn(-c3ccccc3)cc2/C=C2\SC(=O)NC2=O)cc1`, the growth was 105%.

With `Cc1ccc2c(c1)C(=O)c1c-2c(OCCCN(C)C)nc2ccccc12`, the growth is -43.9% (active).

Turning to `Cc1ccc(-c2nc(/C=N/Nc3cc(C)nc4ccc(Br)cc34)c(C)o2)cc1`, the growth is -56.1% (active).

As for `CCCCNP1(NCCCC)=NP(NCCCC)(NCCCC)=NP(NCCCC)(NCCCC)=NP(NCCCC)(NCCCC)=N1`, the growth is 0.875% (active).

Take `COc1ccc(-n2cc(-c3ccccc3)c3c(SCC(=O)N/N=C/c4ccc([N+](=O)[O-])cc4)ncnc32)cc1`: the growth was 105%.

On to `Nc1cccc(-c2nc3sccn3c2-c2ccnc(NCCCNS(=O)(=O)c3ccc(C(F)(F)F)cc3)n2)c1`, for which the growth was 12.8%.

Consider `CCN(CC)CC(O)c1cc(-c2ccc(Cl)cc2)nc2c(C)c(Cl)ccc12` (stereo not given), for which the growth is -85.8% (active).

For the compound `O=C1/C(=C/c2ccc(F)cc2)CN(C(=O)CCN2CCC(=NO)CC2)C/C1=C\c1ccc(F)cc1`, the growth was 28.4%.

In the case of `CC(C)C1=C[C@@]23CC[C@@H]4[C@](C)(CCC[C@@]4(C)C(=O)OCC#CCN4CCCC4)[C@H]2C[C@@H]1[C@H]1C(=O)OC(=O)[C@H]13`, the growth is 98.4%.

In the case of `Cc1ccc2c(c1)C(=O)/C(=C/c1ccc(OCC(=O)c3ccccc3)cc1)O2`, the growth was 81.6%.

On to `Cc1ccc2c(c1)n([O-])c1cc(Cl)ccc1[n+]2=O`, for which the growth is 98.9%.

As for `COc1ccccc1/C=C(/C(=O)c1ccccc1)c1ccccc1`, the growth is 97.4%.

For `COc1nc2c(cc1S(=O)(=O)c1ccccc1)CCc1c-2cnn1-c1ccc(Cl)cc1`, the growth is 95.4%.

Turning to `CNc1cc2nc3cc(NC)c(C)cc3cc2cc1C`, the growth was -4.57% (active).

The values are drawn from PubChem BioAssay (NCI).
